Out of some 52,000 compounds screened, about 1,700 (3.3%) were called active. Rule as the data show it: active = survival mostly below about 52% (no sharp cut-off); inactive = mostly above about 56%. The sample as a whole holds a higher share of actives than the screen did.

In the test the test system is Wild type. Put plainly: growth inhibition of S. aureus wild type versus tarO mutant, primary screen, teichoic acid synthesis inhibitors, RN4220, OD600 (AID 463173). As to conditions: S. aureus RN4220 wild type/DeltatarO growth, OD600, 18 h, active compounds read low, screened at 18.75 µg/mL (by protocol).
As for `CC(C)c1ccc(NC(=O)CN2C(=O)COc3ccc(S(=O)(=O)N4CCCCCC4)cc32)cc1`, the survival is 109% (inactive).
To `O=C(CCC(=O)N1CC2CCCN2c2ccccc21)NCc1ccc(F)cc1` (stereo not drawn) belongs -2% (active); to `CCS(=O)(=O)N1CCC(NC(=O)c2ccccc2Cl)CC1`, 127% (inactive); to `O=C(NCC(c1ccc2c(c1)OCO2)N1CCN(c2ccc(F)cc2)CC1)c1cccc([N+](=O)[O-])c1` (stereo not drawn), 83% (inactive).
As for `COc1ccc(N2CCN(C(CNC(=O)CC(C)C)c3ccc4c(c3)OCO4)CC2)cc1` (stereo not drawn), the survival is 83% (inactive).
To `COc1ccc2c(c1)-c1nc(NC(=O)c3ccc(C)cc3)sc1CC2` belongs 14% (active).
For `CC1CCN(S(=O)(=O)c2ccc3c(c2)N(CC(=O)NCCN(C)C)C(=O)CO3)CC1` the value was 76% (inactive); for `CCOC(=O)c1c(NC(=O)c2ccccc2OCC)sc2c1CCC(CC)C2` (stereo not drawn), -1% (active).
For `CCOC(=O)c1ccc(NC(=O)CC2Nc3cccc4cccc(c34)NC2=O)cc1` (stereo not drawn) the value was -13% (active); for `Cc1ccccc1NC(=O)c1cc2c(-c3ccccc3)nn(-c3ccccc3)c2s1`, 86% (inactive); for `O=C(NCC1CCN(Cc2cccc(Cl)c2)CC1)Nc1cc(Cl)ccc1Cl`, -1% (active).
On to `CCC(=O)N1CCc2cc(Br)cc(S(=O)(=O)N3CCC(C(=O)Nc4cccc(C)c4)CC3)c21`, for which the survival is 94% (inactive).
For `COc1ccc(C(=O)NCc2nc(-c3cccc(C)c3)no2)cc1OC` the value was 113% (inactive); for `Cc1ccc(S(=O)(=O)NCC(c2ccc(N(C)C)cc2)N2CCOCC2)cc1` (stereo not drawn), 65% (inactive); for `CN(C)CC(O)C1CCOC(C)(C)C1` (stereo not drawn), 111% (inactive).
For `COC(=O)c1ccc(NC(=O)CC2C(=O)N(c3cccc(OC)c3)C(=O)N2C(C)C)cc1` (stereo not drawn) the value was 78% (inactive); for `CC(C)CC(=O)Nc1ccc(C(=O)OCc2cc(=O)n3nc(C4CCCCC4)sc3n2)cc1`, 47% (inactive); for `Cc1cccc(C(=O)Nc2ccccc2-c2nc(-c3ccccc3)no2)c1`, 86% (inactive).
For `COc1cc2nc(C3CCC3)n(NC(=O)c3ccccc3C)c(=O)c2cc1OC` the value was 115% (inactive).
Take `Cc1c(Cl)cccc1-n1ncc(C(=O)NC2CCCCC2)c1C1CCN(C(=O)OC(C)(C)C)CC1`: the survival was 75% (inactive).
For `Cc1cccc(N2CCN(c3nc4ccccc4c4nnc(C)n34)CC2)c1C`, the survival was 98% (inactive).
For `COc1cccc(N2CC(NC(=O)C(c3ccccc3)c3ccccc3)CC2=O)c1` (stereo not drawn) the value was 65% (inactive); for `CCOC(=O)c1cnc2c(ccc3ccccc32)c1Nc1ccccc1O`, 74% (inactive); for `CCc1ccccc1NC(=O)C(C)n1c(=O)cc(C)c2c(C)nn(-c3ccccc3)c21` (stereo not drawn), 72% (inactive).
To `Cc1ccc(CNC(=O)Cn2c(SCC(=O)Nc3ccc(F)cc3)nc3ccccc32)cc1` belongs 131% (inactive); to `CCCCOc1ccc(C2(C(=O)O)CCCC2)cc1`, 105% (inactive).
To `CCCNC(=O)Cn1ncc2c3ccccc3n(CCC)c2c1=O` belongs 133% (inactive); to `CCc1nnc2c(N3CCN(c4cccc(C(F)(F)F)c4)CC3)nc3ccccc3n12`, 120% (inactive).
Consider `CC(C)CCNC(=O)c1cccc(-n2cnc3cccnc32)c1`, for which the survival is 136% (inactive).
To `Cc1ccc(/C=C/c2nc3ccccc3n2S(=O)(=O)c2ccc(Br)cc2)cc1` belongs 70% (inactive); to `CC(C)Sc1ncc(Cl)c(C(=O)Nc2ccc(S(=O)(=O)N(C)c3ccccc3)cc2)n1`, 78% (inactive).
As for `Cc1ccc2onc(CC(=O)Nc3ccc(C(C)C)cc3)c2c1`, the survival was 85% (inactive).
Turning to `CC(=O)N1CCc2cc(S(=O)(=O)NC(Cc3ccccc3)C(=O)Nc3ccc(C)cc3C)ccc21` (stereo not drawn), the survival is 74% (inactive).
To `COc1ccc(NC(=O)CC2C(=O)N(c3ccccc3)C(=O)N2C2CCCCC2)cc1` (stereo not drawn) belongs 70% (inactive); to `O=C1CC(c2ccccc2C(F)(F)F)c2c(c3ccccc3[nH]c2=O)O1` (stereo not drawn), 69% (inactive).
For `COC(=O)c1c(NC(=O)CCCOc2cccc(C)c2)sc2c1C(C(=O)OC)CC2` (stereo not drawn) the value was -3% (active).
For `CC(C)c1ccc2oc(-c3cc(NC(=O)c4cccnc4)ccc3Cl)nc2c1` the value was 1% (active); for `O=C(Cn1c(C(=O)NC2CCCCC2)cc2sccc21)c1ccccc1`, 136% (inactive).
Regarding `Cc1cccc(-n2c(=O)c3c4c(sc3n3cnnc23)CCCC4)c1`, the survival is 72% (inactive).
For `CC(C)C(=O)Nc1ccc2nc(SCCOc3ccccc3)sc2c1` the value was 93% (inactive); for `O=C(Cn1cc(S(=O)(=O)c2ccccc2)c(=O)c2cc3c(cc21)OCO3)Nc1ccc(Cl)cc1`, 65% (inactive).
For `CN(Cc1ccccc1)S(=O)(=O)c1nnc(NC(=O)c2cccc(Cl)c2)s1` the value was -1% (active).
For `COc1ccc(CCNC(=O)c2cc3c(s2)-c2c(C)cccc2OC3)c(OC)c1`, the survival was 103% (inactive).
For `CC(C)c1ccc(C2N=C(N)Nc3nc4ccccc4n32)cc1` (stereo not drawn) the value was 93% (inactive); for `CC(=O)c1cccc(NC(=O)CCCSc2nc(-c3ccco3)cc(C(F)(F)F)n2)c1`, 52% (inactive).
To `Cc1ccccc1Cn1c(C)c(CNCCCc2ccccc2)c(C(=O)O)c1C` belongs 98% (inactive).
For `Cc1cccc(NC(=O)c2ccc(F)c(S(=O)(=O)N3CCN(c4ccc(F)cc4)CC3)c2)c1` the value was -3% (active).
As for `CCOC(=O)c1c(NC(=O)c2noc3c2CC(C(C)(C)C)CC3)sc2c1CCCC2` (stereo not drawn), the survival was 88% (inactive).
As for `CCOC(=O)c1cccc(NC(=O)CCSCCc2ccccn2)c1`, the survival is 68% (inactive).
To `CCOc1cccc(C(=O)N(Cc2ccc(C)o2)C2CCS(=O)(=O)C2)c1` (stereo not drawn) belongs 90% (inactive); to `CCCc1cnc2c(c1SCC(=O)NCc1ccc(C)cc1)c(=O)n(C)c(=O)n2C`, -6% (active); to `Cc1ccc(-n2c(=O)c3c(C)c(C(=O)N(C)C)sc3n(Cc3ccccc3C)c2=O)cc1C`, 73% (inactive).
For `COc1ccc(C(=O)NCCn2cc(SCc3cccc(F)c3)c3ccccc32)cc1OC` the value was 68% (inactive); for `O=C(CSc1nc2ccccc2c(=O)n1Cc1ccco1)Nc1ccccc1`, 106% (inactive).
To `COc1ccc(OC)c(Nc2nc3ccccc3nc2-n2nc(C)cc2C)c1` belongs 10% (active); to `O=C(OCc1cc(=O)n2nc(C3CC3)sc2n1)c1cccc(NC(=O)c2ccccc2Cl)c1`, 57% (inactive); to `Cc1ccc(S(=O)(=O)Nc2nc3n(n2)C(c2ccc(Cl)cc2)C=C(c2ccccc2)N3)cc1` (stereo not drawn), -4% (active).
As for `O=C(CSc1nnc(Cn2nnc3ccccc32)o1)N(Cc1ccc(Cl)cc1)c1ccccc1`, the survival is 141% (inactive).
Take `Cc1ccc(NC(=O)COCc2cc(-c3cccs3)on2)cc1Cl`: the survival is 65% (inactive).
As for `CCOC(=O)c1c(NC(=O)COc2ccc(OC)cc2)sc(C(=O)N(CC)CC)c1C`, the survival is -8% (active).
For `COc1ccc(-c2cc(-c3ccccc3)nc(SCC(=O)Nc3ccccc3C)c2C#N)cc1` the value was 70% (inactive); for `Cc1oc(-c2ccc(Cl)cc2)nc1CN1CCCC(C(=O)NCc2ccc(Cl)cc2)C1` (stereo not drawn), 85% (inactive).
Take `O=C(NCCc1ccccc1)c1ccc2nc(CCc3ccccc3)oc2c1`: the survival is 0% (active).
In the case of `CCCN(C(=O)COc1cc(=O)n(CC)c2ccccc12)c1ccc(C(C)C)cc1`, the survival was -7% (active).
For `O=C(NCC(c1ccco1)S(=O)(=O)c1cccs1)c1ccccc1F` (stereo not drawn) the value was 80% (inactive).
For `CCc1ccc(-n2c(SCc3ccccc3F)nc3[nH]ncc3c2=O)cc1` the value was 93% (inactive).
To `CCOc1ccc(-c2nc(CSCC(=O)NCc3ccc(C)cc3)c(C)o2)cc1` belongs 73% (inactive).
As to `COc1ccccc1NC(=O)CCn1cnc2ccccc2c1=O`, the survival is 76% (inactive).
To `Nc1ccc2nc(CCc3ccccc3)[nH]c2c1` belongs 106% (inactive); to `Cc1ccc(C)c(NC(=O)CN(Cc2ccccc2)S(=O)(=O)c2ccc3nc(C)sc3c2)c1`, 66% (inactive).
For `COc1ccc2c(CNCc3cccs3)c(C(=O)O)n(Cc3ccccc3)c2c1` the value was 84% (inactive); for `O=C(CSc1nnc(-c2ccccc2)o1)N1CCCc2ccccc21`, 68% (inactive); for `COc1ccc(CNS(=O)(=O)c2ccc(-c3cc(C(F)(F)F)on3)s2)cc1OC`, 133% (inactive).
For `O=c1cc(-c2ccc(F)cc2)nc(SCc2nc(-c3ccc(Cl)cc3)no2)[nH]1` the value was 88% (inactive); for `O=C(/C=C/c1ccccc1)NC1CCSC1=O` (stereo not drawn), 108% (inactive).
With `O=C(NCCc1ccc(Cl)cc1)c1ccc(CS(=O)(=O)Cc2ccccc2F)o1`, the survival was -3% (active).
For `Cc1cccc(C)c1OCCn1c(C2CC(=O)N(c3cccc(Cl)c3)C2)nc2ccccc21` (stereo not drawn) the value was 84% (inactive); for `COCCCNC(=O)c1ccc2nc(CCc3ccccc3)oc2c1`, 88% (inactive); for `COc1ccc(-n2c(=O)c3c(c4cc(OC)ccc4n3C)n(CC(=O)NCC3CCCO3)c2=O)cc1` (stereo not drawn), 83% (inactive).
For `COc1cc(NC(=O)c2cc3c(=O)n(Cc4ccco4)ccc3nc2C)cc(OC)c1OC` the value was 63% (inactive); for `Cc1cccc(N2C(=O)C(CC(=O)Nc3cccc(F)c3)N(Cc3cccs3)C2=O)c1` (stereo not drawn), 0% (active).
For `COc1ccc(NC(=O)CCNS(=O)(=O)c2cccc3nonc23)c(OC)c1` the value was 67% (inactive).
As to `N#Cc1c(C(F)(F)F)cc(-c2cccs2)nc1SCC(=O)Nc1ccc(Cl)cc1`, the survival was 78% (inactive).
For `Cc1ccc2nc(CSc3nnc(NC(=O)C(C)C)s3)cc(=O)n2c1` the value was -3% (active).
Turning to `COc1ccccc1N1CCN(Cc2nnc(-c3ccccc3C)o2)CC1`, the survival is 82% (inactive).
To `CC(C)OCCCn1c(=O)c2ccccc2n2c(-c3ccccc3F)nnc12` belongs 88% (inactive); to `COc1ccccc1CNC(=O)COCc1cc(-c2ccc3c(c2)OCO3)on1`, 19% (inactive); to `COc1ccc(CNC(=O)Cc2ccc(NC(=O)N3CCSc4ncccc43)cc2)cc1OC`, 75% (inactive).
For `CCc1cccc(NC(=O)CN(c2ccc(C)c(C)c2)S(=O)(=O)c2ccsc2C(=O)OC)c1` the value was -6% (active).
For `O=C(NCc1ccncc1)C1CCN(C(=O)c2cccc(Cl)c2)CC1` the value was 111% (inactive); for `CCc1ccc(C(=O)c2cn(Cc3ccccc3)c3cc(OC)c(OC)cc3c2=O)cc1`, 97% (inactive).
Regarding `Cc1nn(S(=O)(=O)c2ccc(F)cc2)c(C)c1S(=O)(=O)N1CCC(C)CC1`, the survival was -3% (active).
To `CCCCc1nn2c(=O)cc(COC(=O)C3CCCCC3)nc2s1` belongs 70% (inactive).

(Values after PubChem BioAssay AID463173 (ICCB-Longwood Screening Facility, Harvard Medical School, 2010).)
